In the library only some 2.4% were active in any assay of this set; here they are far more common.
CHO-K1 Ca antag: M1 antagonist counterscreen hit in parental CHO-K1 cells | ATP-induced calcium, Fluo-8 fluorescence | inhibition, % at 3 µM | 0.6% of 360,000 active;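 active = inhibition above a per-plate cutoff, the plate's mean sample inhibition plus 3 SD, cut at about 24% in these data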
M1 PAM parental: M1 PAM counterscreen hit in parental CHO-K1 cells; ATP EC20, Fluo-8 calcium fluorescence; 0% at ATP EC20, 100% at ATP max; activation, % at 3 µM; 0.02% of 360,000 active;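 active = activation above the run cutoff, the mean activation of all test compounds plus 3 SD, cut at about 40% in these data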;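 also: peak over basal fluorescence ratio in a 140 s read after ATP addition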
CHO-K1 Ca ag: nonselective activator or artifact in parental CHO-K1 cells; Fluo-8 calcium fluorescence; scaled to maximal ATP response, vehicle zero; activation, % at 3 µM; 0.48% of 360,000 active; in the data active = activation above about 15%;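 also: untransfected CHO-K1 host cells lacking M1 receptor as counterscreen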
M1 antag: antagonists of human M1 muscarinic receptor | 1.3% of 360,000 active | inhibition, % at 3 µM | CHO-K1 hM1, Fluo-8 calcium fluorescence, ACh EC80 antagonist | AID 588852;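 active = percent inhibition above its own plate's cutoff, namely the mean of that plate's compound wells plus 3 SD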;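 also: peak over basal fluorescence ratio during 140 s after agonist addition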
Target sequence (P11229 whole entry, looked up): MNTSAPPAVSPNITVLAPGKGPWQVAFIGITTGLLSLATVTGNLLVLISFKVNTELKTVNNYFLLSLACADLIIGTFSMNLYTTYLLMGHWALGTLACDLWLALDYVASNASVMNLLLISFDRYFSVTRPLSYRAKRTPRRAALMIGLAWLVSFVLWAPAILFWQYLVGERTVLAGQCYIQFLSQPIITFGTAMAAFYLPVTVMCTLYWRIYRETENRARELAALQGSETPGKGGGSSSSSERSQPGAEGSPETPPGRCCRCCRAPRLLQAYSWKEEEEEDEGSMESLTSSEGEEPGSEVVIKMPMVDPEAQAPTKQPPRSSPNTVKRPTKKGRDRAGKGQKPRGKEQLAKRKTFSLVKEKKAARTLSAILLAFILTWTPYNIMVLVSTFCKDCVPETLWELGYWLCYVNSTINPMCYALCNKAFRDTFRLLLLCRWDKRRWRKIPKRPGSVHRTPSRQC
CHRM1 agonist: human M1 muscarinic receptor agonism; 0.33% of 360,000 active; CHO-K1 hM1, Fluo-8 calcium fluorescence, agonist mode; 0% DMSO, 100% acetylcholine EC100; activation, % at 3 µM; P11229;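 active = activation above the run's mean compound activation plus 3 SD, cut at about 16% in these data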;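 also: peak over basal fluorescence ratio within a 140 s kinetic read after compound addition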
CHRM1 PAM: potentiates human M1 receptor response to acetylcholine; 0.088% of 360,000 active; CHO-K1 hM1, Fluo-8 calcium fluorescence, ACh EC20; 0% = ACh EC20, 100% = maximal ACh; P11229; activation, % at 3 µM; in the data active = activation above about 19%, passing the limit was not always enough
Numbers stand for hits; - = inactive; . = not tested or not shown.

SMILES	CHO-K1 Ca antag	M1 PAM parental	CHO-K1 Ca ag	M1 antag	CHRM1 agonist	CHRM1 PAM
Cc1ccc(C(=O)Nc2cc(C)nn2CCC#N)cc1	-	-	-	-	-	-
CCOC(=O)c1ccc(S(=O)(=O)n2c(=O)oc3ccccc32)cc1	-	-	-	31	-	-
Cc1ccc(N=C2C(=O)Nc3ccc(C)c(Br)c32)cc1	-	-	-	-	-	-
CCN(CC)CCC(O)(c1ccccc1)C1CCCCC1 (stereo not drawn)	-	-	-	100.2	-	-
CC(C)CCN(CC(=O)NCc1ccc(F)cc1)S(=O)(=O)c1ccccc1F	-	-	-	-	-	-
N#CC1=C(N)Oc2cc(O)c(Cl)cc2C1c1cccnc1 (stereo not drawn)	-	-	-	-	-	-
Cn1cccc1/C=C1\Cc2ccccc2C1=O	-	-	-	-	-	-
CCc1ccc2oc(-c3ccc(OC)cc3)cc(=Nc3c(C)n(C)n(-c4ccccc4)c3=O)c2c1	-	-	-	46.9	-	-
CCCCC(=O)Nc1ccc2c(c1)nc(CCN1CCN(c3ccccn3)CC1)n2C	-	-	-	74	-	-
Cc1cc(NC(=O)CSCC(=O)NCc2cccc(C(F)(F)F)c2)no1	-	-	-	-	-	-
FC(F)(F)c1cccc(NC(=S)NC2CCCC2)c1	24.6	-	-	-	-	-
CC1(C)CC(C(CCN(Cc2ccccc2)C(=O)c2ccco2)c2ccc(F)cc2)CCO1 (stereo not drawn)	-	-	-	36.1	-	-
NC(=S)N=Nc1c(O)n(Cc2ccccc2)c2ccccc12	-	-	-	-	-	-
CCCCn1c(N)c(N(CCC(C)C)C(=O)COC(=O)c2ccc3ccccc3c2)c(=O)[nH]c1=O	-	-	-	-	-	-
COC(=O)c1oc2c(c1C)C1(CCC2)SCCS1	-	-	-	30	-	-
CN(C)c1ccc(CNc2ncnc3sccc23)cc1	25.3	-	-	-	-	-
CCC(=O)N1CCCc2cc(S(=O)(=O)N3CCN(c4ncccn4)CC3)ccc21	24.2	-	-	-	-	-
CC[N+](CC)(CC)CCOc1ccc(/C=C/c2ccccc2)cc1	-	-	-	94.7	-	-
Cc1ccccc1N=C/C=C1\N(C)c2ccccc2C1(C)C	-	-	-	25.2	-	-
CCOC(=O)c1ccc(NC(=O)C2CCN(S(=O)(=O)c3ccccc3)CC2)cc1	-	-	-	-	-	-
C=C(C)CN(CC)C(=O)COc1ccc(S(=O)(=O)Nc2ccc(OC)cc2)cc1	-	-	-	-	20.6	-
O=C(NC1CCCCC1)Sc1ccc(Cl)cc1	24	-	-	-	-	-
CCOc1ccccc1Nc1cc(C)c2cccc(C)c2n1	-	-	-	-	-	-
COCc1nnc(NC(=O)C2CC(=O)N(CCc3ccc(F)cc3)C2)s1 (stereo not drawn)	-	-	-	-	-	-
CC1CCC(C(C)C)C(OC(=O)Cn2c(-c3ccc(Br)cc3)[n+](C)c3ccccc32)C1 (stereo not drawn)	-	-	-	23	-	-
SMILES	CHO-K1 Ca antag	M1 PAM parental	CHO-K1 Ca ag	M1 antag	CHRM1 agonist	CHRM1 PAM
Cc1nc(C(=O)NCc2ccccc2)sc1C1(C)CC(c2ccccc2)=NO1 (stereo not drawn)	-	-	-	-	17.2	-
Cc1c(C(=O)OCC(=O)N(C)Cc2ccccc2)oc2ccccc12	-	-	-	-	-	-
Cc1cccc(OCC(=O)N2CCN(c3nnc(-c4ccccc4)c4ccccc34)CC2)c1	-	-	-	56.7	-	-
CC1C(=O)CC2C3(C)CCC2(C(C)C(=O)O)C(=O)C13 (stereo not drawn)	-	-	-	-	-	-
NC(=O)c1cc(-c2ccccc2)sc1NC(=O)CN1CCCCC1	25	-	-	-	-	-
O=C(CN1CCOCC1)NN=C(c1ccccc1)c1ccccc1	-	-	-	-	-	-
Cc1c(C(=O)OCC(=O)NCCN2C(=O)CSC2=O)cccc1[N+](=O)[O-]	30	-	-	-	-	-
Cc1nn(Cc2ccccc2)c(C)c1NC(=O)Cn1nc([N+](=O)[O-])c(Cl)c1C	-	-	-	-	-	-
COc1ccc(NC(=O)Nc2cc(C)cc(C)c2)cn1	-	-	-	-	-	-
